Compounds with a hit are over-represented: about 19% of the library has one in this group of screens.
Lassa entry inh = qHTS for Inhibitors of binding or entry into cells for Lassa Virus. Lassa virus pseudotype entry inhibition, cell reporter. Potency, µM (series often up to 37.9 µM), for the others: top-dose activity change, negative = inhibition, usual class: inhibitors. 1.2% of 300,000 active; calls by dose curve; tested in HEK293 cells; note: potency is the fitted concentration of half-maximal effect; % is set by controls: 0 for no effect and ±100 for the full control effect; nearly all actives have a fitted effect of over 50% in size
Marburg entry inh = qHTS for inhibitors of binding or entry into cells for Marburg Virus; Marburg virus pseudotyped entry inhibition, cell reporter; Potency, µM (series often up to 37.8 µM), for the others: top-dose activity change, negative = inhibition, most hits filed as inhibitors; 1.8% of 300,000 active; AID 540276, 2011; calls by dose curve; tested in HEK293 cells; note: potency is the fitted concentration of half-maximal effect; % is set by controls: 0 for no effect and ±100 for the full control effect
CHX counter = Cycloheximide Counterscreen for Small Molecule Inhibitors of Shiga Toxin; cell reporter, cycloheximide protein synthesis inhibition counterscreen; max response, %; 12% of 300,000 active; AID 2314, 2010; in the data active = max response mostly above about 13%, no sharp cut-off; inactive = mostly below about 14%; note: read at 38.3 µM for the half of the compounds with a filed dose; 0% is about no effect
Pf growth 48h = Primary qHTS for delayed death inhibitors of the malarial parasite plastid, 48 hour incubation; P. falciparum luciferase growth in erythrocytes, 48 h; Potency, µM (top dose mostly 28.7 µM), for inactives: at the highest dose activity change, negative = inhibition, hits mostly inhibitors; 5.9% of 310,000 active; AID 504832, 2011; note: potency is the fitted concentration of half-maximal effect; % is set by controls: 0 for no effect and ±100 for the full control effect
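Luciferase-expressing parasites in RBCs, 2% Hct / 0.1% parasitemia final; RPMI 1640 + 0.5% Albumax; 37 C, 5% CO2, one generation; luminescence read-out, lower signal = inhibition.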
Shiga inhibitor = A qHTS for Small Molecule Inhibitors of Shiga Toxin | Vero cells, Shiga toxin protein synthesis inhibition reporter | inhibition, % at 38.7 µM | 9.2% of 290,000 active; in the data active = inhibition mostly above about 28%, no sharp cut-off; inactive = mostly below about 43%; note: 0% is about no effect
Pf growth 96h = Primary qHTS for delayed death inhibitors of the malarial parasite plastid, 96 hour incubation; Potency, µM (highest dose often 28.7 µM), inactives show top-dose activity change, negative = inhibition, actives largely listed as inhibitors; P. falciparum luciferase reporter growth, 96 h; 6.9% of 320,000 active; note: potency is the fitted concentration of half-maximal effect; % is set by controls: 0 for no effect and ±100 for the full control effect
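Two-generation exposure (96 h) targets delayed-death phenotype. Reporter parasites carrying integrated firefly luciferase, in red cells at 2% hematocrit and 0.05% parasitemia final, kept at 37 C, 5% CO2; luminescence loss indicates inhibition.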
Numbers without * were called inactive; i = inactive; ? = inconclusive; · = no result given; [ ] = dose if it differs, or a comment. Unless noted, calls come from the whole dose curve; as a rule, active = well fitted inhibition curve with a large enough effect; inconclusive = small, poorly fitted or top-dose-only effect, or another doubt; inactive = no such curve, though single readings can be large or run the other way.

SMILES	Lassa entry inh	Marburg entry inh	CHX counter	Pf growth 48h	Shiga inhibitor	Pf growth 96h
Clc1cccc(Oc2cnc3ccccc3n2)c1	8%	-12%	22*	7%	33	1%
CC(=O)O[C@H]1C(=O)[C@@]2(C)C([C@H](OC(=O)c3ccccc3)[C@]3(O)C[C@H](OC(=O)[C@H](O)[C@@H](NC(=O)Cc4ccccc4)c4ccccc4)C(C)=C1C3(C)C)[C@]1(OC(C)=O)CO[C@@H]1C[C@@H]2O (stereo not given in full)	·	·	-1	3.7µM*	14	0.74µM*
COc1ccc(-c2nn(-c3ccccc3)cc2C(=O)N(C)CC(=O)Nc2ccc(N3CCOCC3)cc2)cc1	-13%	22%	·	?	·	6%
O=C(CCNC(=O)c1ccc(Br)o1)NC1CCCC1	-3%	?	-2	?	7	21%
CCn1c(=O)c(C(=O)Nc2ccc(C(C)=O)cc2)nc2ccccc21	23%[46.1 µM]	19%[46.1 µM]	·	·	·	·
CCN(c1ccc(NC(=O)c2ccc(Cl)nc2)cc1)C(C)C	·	·	24*	6%	38*	25%
COc1cccc(CN(C)C(=O)c2cccc(S(=O)(=O)N3CCN(c4ccc(F)cc4)CC3)c2)c1OC	?	2µM*	·	10µM*	·	?
NNC(=O)c1cccc(COc2ccc3c(c2)CCC3)c1	2.1µM*	?	206*	257%	196*	259%
COc1ccc(COCC(O)CN(Cc2ccco2)Cc2ccccc2O)cc1 (stereo not given)	?	-23%	-1	8.3µM*	-11	4.7µM*
CCc1cc(=O)oc2cc(OC3CCCCC3=O)ccc12 (stereo not given)	10%[46.1 µM]	2%[46.1 µM]	-2	37%	22	27%
CCN(CC(=O)NCc1ccc(F)cc1)CC(=O)Nc1ccc(S(=O)(=O)N2CCCC2)cc1	6%	-1%	-1	?	-11	?
Cn1c2ccccc2c2cc(/C=N/NC(=O)c3cc(O)ccc3O)ccc21	?	-8%	12*	?	18	?
CCOc1ccc(NC(=O)CN(C)C(=O)c2c(-c3c(F)cccc3Cl)noc2C)cc1OCC	-15%	2%[46.1 µM]	·	?	·	1µM*
O=C(c1cccc(OC2CCN(Cc3ccc(F)cc3)CC2)c1)N1CCCC1	·	·	-1	-10%	-3	2%
CCCCCNc1nc(NCCCO)c(C#N)c2c1CN(C)CC2	-1%	-29%	-2	·	-3	12µM*
Cc1ccc(-c2noc(-c3cccnc3NCc3ccco3)n2)cc1	24%[46.1 µM]	?	·	·	·	·
CCc1ccc(CN2CCN(C(=O)Cc3ccccc3)CC2)cc1	-14%[46.1 µM]	11%[46.1 µM]	4	-7%	-1	33%
Cc1ccc(C(=O)N/C(=C/c2cccc([N+](=O)[O-])c2)C(=O)NC(C)C)cc1	1%	19%	-2	18%	-16	-14%
COc1ccc(N2CCN(C3CCCN(C(=O)c4ccoc4)C3)CC2)cc1 (stereo not given)	8%	?	7	?	-2	?
CCOC(=O)c1c(C)n(Cc2ccco2)c2c1cc(O)c1ccccc12	-1%	-27%	22	3.7µM*	25	·
COC(=O)C(CC(=O)c1ccccc1)CC(=O)c1ccccc1	·	·	17*	33%	43*	34%
Cc1cc(=O)n2[nH]c(-c3ccccc3Cl)cc2n1	-12%	?	-3	-6%	49	7.4µM*
COc1ccccc1CNC(=S)NCc1ccc(Cl)cc1	·	·	10	?	15	-18%
Cc1cc(OCC(O)CN2CCCC2)ccc1C(C)C (stereo not given)	·	·	-1	?	-7	2%
Cc1c(/C(O)=C2/C(=O)C(=O)N(CCN3CCOCC3)C2c2ccccn2)cnn1-c1ccccc1 (stereo not given)	?	?	28*	110%	50*	?
SMILES	Lassa entry inh	Marburg entry inh	CHX counter	Pf growth 48h	Shiga inhibitor	Pf growth 96h
Cc1ccc(-c2nc(N/N=C/c3cccc([N+](=O)[O-])c3)c3ccccc3n2)cc1	-29%	?	1	30%	-6	58%
CCCNC(=O)NCCC12CC3CC(CC(C3)C1)C2	2.5µM*	0%[46.1 µM]	45*	?	65*	38%
COc1ccc(NCN2C(=O)C3C4C=CC(C4)C3C2=O)cc1 (stereo not given)	-16%	?	-2	1%	-5	10µM*
O=c1oc2ccccc2c(NC(c2ccccc2)c2ccccc2)c1[N+](=O)[O-]	-26%	?	-5	10µM*	-3	163%
COc1ccc(S(=O)(=O)N2CCOC2CNC(=O)C(=O)NCc2ccco2)cc1C (stereo not given)	9%	2%[46.1 µM]	-1	-4%	-2	-1%
C[C@@H](O)[C@@H]1C(=O)N2C(C(=O)O)=C([C@H]3CCCO3)S[C@H]12	·	·	·	-9%	·	-25%

Compound activity (PubChem)
